Source: PubChem BioAssay
IP6K1 inhibitor = blocks human inositol hexakisphosphate kinase 1. Q92551. IP6K1 kinase, ADP-Glo luminescence, 2 h; active compounds read low. activity change, % (series mostly up to about 58 µM). actives 0.81% (n = 140,000). AID 1645851; in the data active = activity change below about -25%
Target sequence (Q92551 whole entry, looked up): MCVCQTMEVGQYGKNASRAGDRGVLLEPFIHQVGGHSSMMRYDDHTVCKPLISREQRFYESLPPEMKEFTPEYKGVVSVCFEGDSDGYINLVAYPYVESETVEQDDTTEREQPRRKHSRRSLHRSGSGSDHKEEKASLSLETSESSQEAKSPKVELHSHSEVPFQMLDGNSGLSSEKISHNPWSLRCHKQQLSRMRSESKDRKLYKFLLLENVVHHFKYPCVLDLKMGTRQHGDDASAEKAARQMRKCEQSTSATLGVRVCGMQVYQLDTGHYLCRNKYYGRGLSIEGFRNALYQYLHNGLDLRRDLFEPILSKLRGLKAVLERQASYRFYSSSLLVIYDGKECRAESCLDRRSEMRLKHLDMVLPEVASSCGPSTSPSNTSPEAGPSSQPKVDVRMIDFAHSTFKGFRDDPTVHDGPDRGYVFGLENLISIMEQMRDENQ
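ADP-Glo luminescence measures ADP made by human IP6K1 during a 2 h RT reaction with ATP/IP6 (mix at 1.3 mM/130 uM); top library doses 57.5 and 19.1 uM final.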
3T3 cytotox = NIH 3T3 cell cytotoxicity | NIH 3T3 viability, CellTiter-Glo ATP luminescence, 48-72 h | Potency, µM (titrated, usually from 96.7 µM), actives largely listed as inhibitors | actives 4.3% (n = 94,000) | AID 1345082; note: nearly all actives have a fitted effect of over 55% in size
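First NIH 3T3 cells are plated at 400 cells/well; next compound is pinned in; then plates incubate 48 or 72 hr at 37 °C; finally CellTiter-Glo is added and luminescence read after 10 min.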
SNCA expr inhib = reduces expression of the alpha-synuclein gene. actives 0.17% (n = 140,000). Potency, µM (highest dose often 57.2 µM), usual class: inhibitors. HEK-293 SNCA-luciferase knock-in, luminescence, 24 h; note: nearly all actives have a fitted effect of over 45% in size
HEK293 tox = cytotoxic compounds in HEK 293 cells. HEK 293 viability, ATP luminescence (CellTiter-Glo), 48-72 h. Potency, µM (highest dose often 115 µM), most hits filed as inhibitors. AID 1345083. actives 6.6% (n = 94,000); note: nearly all actives have a fitted effect of over 60% in size
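250 HEK 293 cells/well; compound by pintool; incubated 48 or 72 hr at 37 degree Celsius; CellTiter-Glo added, 10 min RT, luminescence imaged.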
FLuc inh-1 = inhibitors of firefly (Photinus pyralis) luciferase. Potency, µM (titrated, usually from 115 µM), actives largely listed as inhibitors. purified P. pyralis luciferase, luminescence, biochemical. AID 1347043. actives 2.5% (n = 76,000); note: nearly all actives have a fitted effect of over 65% in size
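Inhibitors were tested against purified firefly luciferase in a biochemical, low-substrate format (both substrates at 10uM) and luminescence measured with a CCD imager.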
SNCA viab count = cell viability loss counter-screen; HEK-293-SNCA-luc viability, GF-AFC fluorescence, 24 h; Potency, µM (titrated, usually from 57.1 µM), most hits filed as cytotoxic; actives 0.12% (n = 150,000); note: nearly all actives have a fitted effect of over 30% in size
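HEK-293-SNCA-luc cells (1500/well) plated 24 h, then exposed 24 h to a dilution series; GF-AFC added 30 min at 37C, fluorescence 405/540 nm; normalised to medium-only and DMSO wells, Hill fit.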
FLuc SDR -ATP = binders stabilizing firefly luciferase, without ATP; shares compounds with FLuc inh-1; Purified FLuc-C-HiBiT, Nano-Glo HiBiT luminescence, no ATP; Potency, µM (doses to about 32.7 µM), most hits filed as activators; actives 7.8% (n = 1,300); AID 1963318; note: nearly all actives have a fitted effect of over 55% in size
FLuc SDR ATP = firefly luciferase binding stabilization, ATP added; purified FLuc-C-HiBiT + ATP, HiBiT complementation luminescence; Potency, µM (highest dose often 32.7 µM), actives largely listed as activators; AID 1963319; actives 8.7% (n = 1,300); shares compounds with FLuc inh-1;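 note: signal reports ligand binding via conformational change of the enzyme rather than luciferase catalysis; nearly all actives have a fitted effect of over 55% in size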
FLuc inh-2 = firefly luciferase enzyme inhibition. actives 42% (n = 1,300). Potency, µM (doses to about 32.7 µM), hits mostly inhibitors. shares compounds with FLuc inh-1. purified FLuc-C-HiBiT enzyme, luciferin luminescence. AID 1963320; note: nearly all actives have a fitted effect of over 70% in size
Hits are given with their value; – = inactive; ? = inconclusive; · = no result given. A selection: hits, their analogues and other compounds. The true share with any hit is near 7.3%. Unless noted, calls come from the whole dose curve; as a rule, active = well fitted curve in the direction sought with a large enough effect; inconclusive = small, poorly fitted or top-dose-only effect, or another doubt; inactive = no such curve, though single readings can be large; an effect the other way counts as inactive or inconclusive.

SMILES	IP6K1 inhibitor	3T3 cytotox	SNCA expr inhib	HEK293 tox	FLuc inh-1	SNCA viab count	FLuc SDR -ATP	FLuc SDR ATP	FLuc inh-2
O=C(NCc1ccncc1)C1CCN(C(=O)c2ncn3c2COC(c2ccccc2)C3)CC1 (centres undefined)	–	–	–	–	2.8µM	–	–	0.88µM	1.8µM
O=C(c1cccc(OC2CN(CC3CC=CCC3)C2)c1)N1CCCC1 (centres undefined)	–	?	–	?	–	?	·	·	·
Cc1ccc(OCC(=O)Nc2ccc3nc(SCC(=O)Nc4ccc(C)cc4C)sc3c2)cc1	–	·	–	·	·	–	·	·	·
O=C(NCc1ccccc1)Nc1cccc(-c2nnc3n2CCCC3)c1	–	–	–	?	–	–	·	·	·
O=C(O)c1cccc(-c2noc(-c3cccc(C(F)(F)F)c3)n2)c1	·	·	·	·	·	·	?	0.0394µM	0.0157µM
COc1ccc(CN2CC(CNc3ccccc3)C3(C2)CN(c2ccccc2)C3)cc1O (centres undefined)	–	28µM	?	40µM	–	–	·	·	·
CSC(=S)Nc1ccc(-c2nc3ccc(C)cc3s2)cc1	·	·	·	·	·	·	–	–	2.5µM
CC1CCN(C(=O)c2cc3c(s2)CCC(C(=O)O)C3)CC1 (centres undefined)	–	–	–	–	12.6µM	–	–	–	?
O=C(Nc1ccccc1)c1nc2c(o1)CCN(Cc1ccc(O)cc1)CC2	–	–	–	?	0.56µM	–	?	?	5.1µM
COc1ncccc1-c1nccc2c(=O)cc(-c3cccnc3)oc12	–	?	–	–	–	–	·	·	·
COc1cccc(-c2cn3ncsc3n2)c1	–	·	–	·	·	–	–	–	?
COc1ccccc1CNC(=O)C1CCN(C(=O)c2ncn3c2COC(c2ccccc2)C3)CC1 (centres undefined)	–	–	–	–	13µM	–	–	?	6.2µM
CC(C)c1ccc(NC(=O)c2ccc(CN3C(=O)NC4(CCOCC4)C3=O)cc2)cc1	–	40µM	–	?	2µM	–	?	?	3.5µM
CSc1cccc(NC(=O)Cn2c(-c3cccc(Cl)c3)nc(C)c(CCO)c2=O)c1	–	?	–	?	–	–	·	·	·
CC[n+]1c(/C=C/N(C)c2ccccc2)n(-c2ccccc2)c2ccc(-c3nc4ccccc4s3)cc21	·	·	·	·	·	·	–	–	?
CCC(=O)N1CCC2(CC1)CN(c1ccccc1)C2=O	–	–	–	–	–	–	·	·	·
O=C(Nc1cccc(Br)c1)c1cc(-c2ccc3c(c2)OCCO3)on1	–	·	?	·	·	–	?	?	0.99µM
COc1ccc(NC(=O)N2CCc3c(C(=O)Nc4ccc5c(c4)OCO5)cccc32)cc1	–	–	7.94µM	?	2.82µM	–	–	1.24µM	0.881µM
CC(C)(O)CCc1cccc(C(=O)NCc2ccc3c(c2)OCCCO3)c1	–	?	–	?	–	–	·	·	·
COc1ccc(C(=O)Nc2ccc(-c3nc4ccccc4s3)cc2C)cc1Cl	–	·	–	·	·	–	–	–	–
Cc1cccc(OCC(=O)N2CCC[C@H]2c2nc(-c3ccc(F)cc3)no2)c1	–	?	–	?	–	–	·	·	·
O=C1NC(=NC2CCCCC2)C2(CCN(Cc3cccnc3)C2)N1c1cccnc1 (centres undefined)	–	39.8µM	?	–	·	?	·	·	·
O=C1c2cnc(-c3cccc(C(F)(F)F)c3)nc2OCCN1CC1CC1	–	?	–	?	3.2µM	–	?	?	9µM
O=C(C1CCCN1C(=O)c1ccc(Cl)nc1)N1CCC(c2nc3ccncc3[nH]2)C1 (centres undefined)	–	–	–	–	·	–	·	·	·
Cc1ccc([S+](=O)([O-])N(C)Cc2ccc(-c3ccccc3)cc2)cc1	–	–	–	–	–	–	·	·	·
SMILES	IP6K1 inhibitor	3T3 cytotox	SNCA expr inhib	HEK293 tox	FLuc inh-1	SNCA viab count	FLuc SDR -ATP	FLuc SDR ATP	FLuc inh-2
Cc1noc2c(NC(C)C)cc(-c3ccccc3)nc12	–	?	–	?	–	–	·	·	·
CNC(=O)c1cccc(-c2cnc(Nc3ccccc3)c3c2CCO3)c1	–	35µM	–	89µM	8.9µM	–	–	–	?
COc1ccc(-c2[nH]nc3ncc(-c4ccccc4O)nc23)c(C)c1	–	?	–	28.2µM	–	?	·	·	·
O=C(COc1ccccc1)N1CCC(c2nc(C3CCOCC3)no2)C1 (centres undefined)	–	–	?	–	–	–	·	·	·
COc1ccc(CNC(=O)Cn2c(-c3ccccc3)nc(C)c(CCO)c2=O)cc1	–	?	–	?	–	–	·	·	·
Cc1ccc(C2Cn3cnc(C(=O)N4CCC(C(=O)NCc5ccco5)CC4)c3CO2)cc1 (centres undefined)	–	–	–	–	14.1µM	–	–	?	?
CCCS(=O)(=O)N1CCc2c(c(CN3CCOCC3)nn2C)C1	–	–	–	–	·	–	·	·	·
O=C1NC2(CCN(C(=O)c3ccc(C(F)(F)F)cc3)C2)Oc2ccccc21 (centres undefined)	–	–	–	?	–	–	·	·	·
Cc1oc(C(O)c2ccccc2F)nc1C(=O)Nc1ccc(N2CCOCC2)cc1 (centres undefined)	–	–	–	?	10µM	–	?	?	16µM
O=C(CN1C(=O)NC(c2ccc(Cl)cc2)C2=C1COC2=O)Nc1cccc(C(F)(F)F)c1 (centres undefined)	–	?	?	?	–	–	·	·	·
O=C(NC[C@H]1COCc2nc3cc(F)ccc3n21)c1ccccc1	–	–	–	–	–	–	·	·	·
COc1ccc(NC(=O)c2cccc3c2CCN3C(=O)Nc2ccc(F)cc2)c(C)c1	–	–	–	–	2.24µM	–	–	0.7µM	0.556µM
Cc1ccc(CN2CCc3nc(C(=O)Nc4cccnc4)oc3CC2)cc1	–	?	–	?	?	–	·	·	·
Fc1ccc(-n2ncc3c(N4CCCCCC4)ncnc32)cc1	–	·	–	·	·	–	?	?	1.2µM
O=C(Nc1cccc(-c2ccc(N3CCOCC3)nn2)c1)Nc1cccc(Cl)c1F	–	31.6µM	–	22.4µM	1.58µM	?	–	–	5.56µM
Cc1ccc(-n2ncc3c(N4CCCCC4)nc(NCCCO)nc32)cc1	·	·	·	·	·	·	–	–	–
